Compound activity deposited in PubChem BioAssay by National Center for Advancing Translational Sciences (NCATS).
In the library only some 4.7% were active in any assay of this set; here they are far more common.
D1 potentiator: human D1 dopamine receptor positive modulation | P21728 | HEK293 TREx D1 cells, calcium flux, dopamine EC20 potentiation | potentiation, % at 10 µM | 0.036% of 360,000 active; in the data active = potentiation above about 30%
Target sequence (P21728 whole entry, looked up): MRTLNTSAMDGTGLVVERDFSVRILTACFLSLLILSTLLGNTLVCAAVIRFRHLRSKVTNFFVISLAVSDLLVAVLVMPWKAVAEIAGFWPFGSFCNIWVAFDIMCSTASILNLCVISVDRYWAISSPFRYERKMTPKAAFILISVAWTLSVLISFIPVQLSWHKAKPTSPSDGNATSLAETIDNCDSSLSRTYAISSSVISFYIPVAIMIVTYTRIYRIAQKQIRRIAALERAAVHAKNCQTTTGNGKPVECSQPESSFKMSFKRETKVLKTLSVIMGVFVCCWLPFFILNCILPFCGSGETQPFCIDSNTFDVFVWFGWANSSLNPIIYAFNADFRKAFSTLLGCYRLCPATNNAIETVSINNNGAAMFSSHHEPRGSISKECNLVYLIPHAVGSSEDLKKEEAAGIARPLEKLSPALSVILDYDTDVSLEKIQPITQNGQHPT
TRHR PAM: allosterically enhances the human TRH receptor; P34981; TRHR cells, fluo-8 calcium fluorescence, EC20 TRH enhancement; enhancement, % at 2 µM; 0.66% of 360,000 active; in the data active = enhancement above about 30%
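TRHR-expressing cells loaded with fluo-8 calcium dye were read kinetically (ex 480/em 530) during compound addition, then stimulated with an EC20 of TRH (10 nM final). Enhancement of the Gq-mediated intracellular calcium response was scored.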
TRHR ag: agonists of human TRH receptor | P34981 | TRHR cells, calcium flux fluo-8, FDSS agonist mode | activation, % at 2 µM | 0.18% of 360,000 active | AID 493084
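Read-out: compound-evoked intracellular calcium rise in TRHR cells, fluo-8 dye, kinetic FDSS fluorescence at 1 s/cycle following a 10-cycle baseline. Cells cultured overnight before dye loading (30 min–1.5 h, RT).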
D1 antag: blocks dopamine activation of the human D1 receptor; P21728; HEK293 TREx D1 cells, calcium flux, dopamine EC80; hits give low values; activity change, negative = inhibition, % at 10 µM; 3.2% of 360,000 active; in the data active = activity change below about -30%
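Antagonism measured as reduced calcium response to an EC80 dopamine addition following 180 s compound pre-read; cells were inducible HEK293 Trex D1 plated overnight at 30 C, read kinetically at 1 cycle/sec.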
D1 agonist: agonists of human D1 dopamine receptor; 1% of 360,000 active; P21728; activation, % at 2 µM; HEK293 T-REx D1 cells, calcium flux, agonist mode
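Tetracycline-induced HEK293 TREx D1 cells, force-coupled to calcium signalling, were dye-loaded with a no-wash calcium kit. Compound was pin-added after a 10 s baseline. Fluorescence was read kinetically at 1 cycle/s for 180 s, with calcium rises flagged as agonism.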
Hits are given with their value; - = inactive; . = no result given; ! = not confirmed by another sample. Cut-off read from the data, not from the text of the source, unless noted: active = activation above about 30%; inactive = the rest.

SMILES	D1 potentiator	TRHR PAM	TRHR ag	D1 antag	D1 agonist
COc1ccccc1C(=O)NNC(=O)c1ccc(NS(=O)(=O)c2cccs2)cc1	-	-	-	-	-
CC(C)NC(=O)Cn1ccc2cc(S(=O)(=O)N3CCCCCC3)ccc21	-	-	-	-	-
Cc1nc(CSc2nnc(C)s2)cs1	-	-	-	-41.9	-
CCCCN(CCCC)S(=O)(=O)c1ccc(C(=O)Nc2sc3c(c2C(N)=O)CCN(CC)C3)cc1	-	-	-	-	78
O=C(O)C1CCCCC1C(=O)OCCCCOC(=O)C1CCCCC1C(=O)O (configuration not stated)	-	-	-	-30.9	-
NC(=O)c1ccc(N2CCN(c3ccccc3O)CC2)c([N+](=O)[O-])c1	-	-	-	-56	-
CC1(Cc2cn(CCC#N)c3ccccc23)OCCO1	-	-	-	-	-
CC(=O)c1ccc(NC(=O)CSc2nccn2Cc2ccco2)cc1	-	-	-	-	-
Cc1cc(C)cc(NC(=S)NC2CC3CCCC(C2)N3CC(C)C)c1 (configuration not stated)	-	-	-	-	-
S=C(Nc1ccc(Cl)c(Cl)c1)NC1CCCCC1	-	-	-	-41	-
O=C(CCN1C(=O)C2C3C=CC(C3)C2C1=O)Nc1nccs1 (configuration not stated)	-	-	-	-64	-
CC(C)c1ccc(O)c(NC(=S)NC(=O)c2ccc3c(c2)OCO3)c1	-	-	-	-66	-
COc1ccccc1NC(=S)NCC1CCC(CNC(=S)Nc2ccccc2OC)CC1 (configuration not stated)	-	-	-	-85	-
COC(=O)c1onc(-c2ccccc2)c1C(=O)OC	-	-	-	-36	-
Nc1c(C(=O)Nc2ccc(F)cc2)sc2nc(-c3cccs3)cc(C(F)(F)F)c12	-	-	100	-44	265
S=c1[nH]nc(-c2cccc(Cl)c2)n1/N=C/c1ccco1	-	-	-	-	-
Cc1ccc(OCCn2c(-c3ccc(Br)cc3)nc3ccccc3c2=O)cc1C	-	-	-	-	-
CCOc1ccc(CCNC(=O)CS(=O)(=O)Cc2nc(-c3ccc(OC)cc3)oc2C)cc1	-	40.1!	-	-	-
CCCN(Cc1nc2cc(Cl)ccc2c(=O)[nH]1)C(=O)c1ccc(S(=O)(=O)N2CCCC2)cc1	-	-	-	-	-
Cc1cccc(NC(=O)c2cc(S(=O)(=O)N3CCc4ccccc43)ccc2F)c1C	-	-	-	-	-
CSc1nc2cc(S(=O)(=O)N3CCCCC3)ccc2s1	-	-	-	-31	-
CS(=O)(=O)N(CC(=O)N1CCN(c2ccc(F)cc2)CC1)c1ccc(F)c(Cl)c1	-	39.3	-	.	-
O=C(CSc1nnc(CNC(=O)c2ccc(F)cc2)o1)c1ccccc1	-	-	-	-31	-
O=C(Oc1cc(=O)oc2c1c(=O)n1c3c(cccc23)CC1)c1ccc(F)cc1	-	-	-	-44.6	-
COc1ccc(Br)cc1C1C(C(=O)Nc2ccc(C)cc2C)=C(C)Nc2ncnn21 (configuration not stated)	-	-	-	-	-
SMILES	D1 potentiator	TRHR PAM	TRHR ag	D1 antag	D1 agonist
CCCCOc1ccc(S(=O)(=O)NCc2csc(-c3ccc(OC)cc3)n2)cc1	-	-	-	-	-
COc1cccc(NC(=O)CN(C)C(=O)CNC(=O)c2ccccc2F)c1	-	-	-	-33	-
C=CCN(c1ccccc1)S(=O)(=O)c1cccc(C(=O)OCC(=O)NC2CC2)c1	-	-	-	-33.6	-
Cc1cc(C(F)F)n2ncc(C(=O)NCc3ccccc3F)c2n1	-	-	-	-32	-
CCOC(=O)c1ccc(NC(=O)Cn2ncc(Cl)c(Cl)c2=O)cc1	-	-	-	-	-
CCC(=O)N1CCc2cc(S(=O)(=O)NC(C(=O)NCCc3ccc(Cl)cc3)C(C)C)ccc21 (configuration not stated)	-	-	-	-	-
Cc1c(C(=O)NCc2ccccc2F)oc2ccccc12	-	-	-	-	-
O=C(Nc1ccc(F)c(Cl)c1)Nc1ccc(Cl)cn1	-	-	-	-	-
CN(C)CCCOc1ccc2c(c1)Sc1ccccc1CC2=O	-	-	-	-60	79
Nc1cccc(-c2cn3cccnc3n2)c1	-	-	-	-30	-
Cc1cccc2cc(CN(Cc3ccco3)C(=O)Nc3cccc(C#N)c3)c(Cl)nc12	-	-	-	-55.0	-
Cc1c(C(=O)NCc2ccc3c(c2)OCO3)sc2nc(-c3ccc(F)cc3)cn12	-	-	-	-42	-
N[C@@H](Cc1ccc(O)cc1)c1nnc([C@H](CCC(=O)O)NC(=O)C2CCNCC2)o1	-	-	-	-41	-
